From PubChem
HT1080 IDH1KD tx: toxicity to HT-1080 IDH1 knockdown cells (counter line); actives 2% (n = 360,000); Potency, µM (titrated, usually from 46.1 µM), inactives show at the highest dose activity, negative = toxicity, most hits filed as cytotoxic; HT-1080 IDH1 knockdown viability, ATP luminescence, 48 h;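 note: 0% = DMSO wells and -100% = cell-free medium wells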
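In this qHTS, HT-1080 cells depleted of IDH1 are exposed for 48 h at 37 °C to compound titrations. Toxicity is scored from CellTiter-Glo luminescence, with DMSO as full viability and medium alone as none.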
DT40 TDP1 CPT: DT40-hTDP1 cell growth loss with CPT | actives 12% (n = 420,000) | Potency, µM (highest dose often 46.2 µM), inactives show at the highest dose activity change, negative = growth inhibition, hits mostly inhibitors | chicken DT40 Tdp1-/-;hTDP1 cells + 20 nM CPT, ATP luminescence, 48 h; note: nearly all actives have a fitted effect of over 55% in size
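Chicken DT40 Tdp1-/- cells complemented with human TDP1, 400 cells/well, exposed to compounds plus 20 nM camptothecin for at least 48 h at 37 C; viability read as ATP content by CellTiter-Glo luminescence.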
KB-V1 cytotox: kills drug-selected multidrug resistant KB-V1 cells; actives 3.4% (n = 400,000); Potency, µM (titrated, usually from 46.1 µM), actives largely listed as cytotoxic; KB-V1 MDR cells viability, CellTiter-Glo, 72 h; note: nearly all actives have a fitted effect of over 60% in size
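Compound-treated KB-V1 multidrug-resistant cells, 72 h, 37 degrees C; viability by CellTiter-Glo. Fitted qHTS curves give the values.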
HT1080-NT tox: kills 2HG-producing HT-1080-NT fibrosarcoma cells. Potency, µM (doses to about 46.1 µM), for inactives: at the top dose activity, negative = less viability, usual class: cytotoxic. HT-1080-NT fibrosarcoma viability, CellTiter-Glo ATP luminescence, 48 h. AID 686970. actives 1.6% (n = 360,000);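 note: NT is the 2HG producing partner of a matched IDH1 knockdown line; 0% = DMSO-treated cells and -100% = media-only wells without cells; nearly all actives have a fitted effect of over 55% in size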
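HT-1080-NT fibrosarcoma cells (2HG-overproducing), 750 cells/well in RPMI with 5% FBS, dosed after 2 h and incubated 48 h at 37C. CellTiter-Glo luminescence normalized to DMSO and no-cell wells; concentration-response curves fitted and classed.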
TDP1 cell noCPT: qHTS for Inhibitors of human tyrosyl-DNA phosphodiesterase 1 (TDP1): qHTS in cells in absence of CPT; DT40 Tdp1-/- hTDP1 cells, no CPT, ATP luminescence, 48 h; Potency, µM (titrated, usually from 46.2 µM), without a hit: at the highest dose activity change, negative = growth inhibition, most hits filed as inhibitors; actives 15% (n = 420,000); note: nearly all actives have a fitted effect of over 55% in size
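Luminescent ATP content (CellTiter-Glo) served as the growth readout. Knockout chicken DT40 cells expressing human TDP1 were exposed to compounds without camptothecin for a minimum 48 hr at 37 °C.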
KB-3-1 cytotox: KB-3-1 parental cell cytotoxicity. actives 1.4% (n = 400,000). AID 1347075. Potency, µM (top dose mostly 46.1 µM), most hits filed as cytotoxic. KB-3-1 viability, CellTiter-Glo ATP luminescence, 72 h; note: nearly all actives have a fitted effect of over 60% in size
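Screening of KB-3-1 cells (DMEM, 10% FBS, phenol-red free) ran from lowest to highest compound concentration; after 72 h at 37 °C viability was read luminescently and curves fitted.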
Numbers without * were called inactive; ! = a repeat was not active. Shown are actives, neighbours in structure and some others; about 19% of the full set was active somewhere. Calls come from the whole dose curve; as a rule, active = well fitted curve in the direction sought with a large enough effect; inconclusive = small, poorly fitted or top-dose-only effect, or another doubt; inactive = no such curve, though single readings can be large; an effect the other way counts as inactive or inconclusive. Unless noted, % is set by controls: 0 for no effect and ±100 for the full control effect; potency is the fitted concentration of half-maximal effect.

Screening Cn1c(-c2ccc3ccccc3n2)[n+](C)c2ccccc21 returned HT1080 IDH1KD tx inconclusive, DT40 TDP1 CPT 3.26µM*, KB-V1 cytotox inconclusive, HT1080-NT tox inconclusive, TDP1 cell noCPT 3.66µM* and KB-3-1 cytotox 9.2µM*.
Screening O=C(c1nc2ccccn2c1CN1CCCC(c2nc3ccccc3o2)C1)N1CCCC1 (stereo not given) returned HT1080 IDH1KD tx 9.5%, DT40 TDP1 CPT -3.8%, KB-V1 cytotox inconclusive, HT1080-NT tox 5.3%, TDP1 cell noCPT 4.6% and KB-3-1 cytotox inactive.
For COCC(=O)N1C[C@H]2CON(C)[C@H]2C[C@H]1c1ccc(N2CCCCC2)cc1 the results were HT1080 IDH1KD tx 28.8%, DT40 TDP1 CPT 7.1%, KB-V1 cytotox inactive, HT1080-NT tox 15.9%, TDP1 cell noCPT 5.2% and KB-3-1 cytotox inactive.
COc1ccc(/C=N/NC(=O)Cn2nc(C)c([N+](=O)[O-])c2C)cc1 was read as HT1080 IDH1KD tx -9.1%, DT40 TDP1 CPT 11.6µM*, KB-V1 cytotox inactive, HT1080-NT tox -7.5%, TDP1 cell noCPT inconclusive and KB-3-1 cytotox inactive.
`O=C(CCCN1CCC(O)(c2ccc(Cl)cc2)CC1)c1ccc(F)cc1` gave HT1080 IDH1KD tx 13.4%, DT40 TDP1 CPT 26.6µM*!, KB-V1 cytotox inconclusive, HT1080-NT tox 5.6%, TDP1 cell noCPT 16.4µM*! and KB-3-1 cytotox inactive.
CCc1ccc(CN2CCC(Oc3cc(C(=O)NC4CC4)ccc3OC)CC2)cc1 was read as HT1080 IDH1KD tx -15.3%, DT40 TDP1 CPT -31.6%, KB-V1 cytotox inactive, HT1080-NT tox -6.7%, TDP1 cell noCPT 14.6µM* and KB-3-1 cytotox inactive.
Screening CC(C)(C)NC(=O)CSc1nc(-c2ccc(F)cc2)cs1 returned HT1080 IDH1KD tx -17.0%, DT40 TDP1 CPT 9.8%, KB-V1 cytotox inconclusive, HT1080-NT tox -7.3%, TDP1 cell noCPT 4.4% and KB-3-1 cytotox inactive.
Screening CCn1cc(CN2CCC(n3nccc3NC(=O)c3ccccc3C)CC2)c(C)n1 returned HT1080 IDH1KD tx 2.2%, DT40 TDP1 CPT -5.2%, HT1080-NT tox -0.7% and TDP1 cell noCPT 0.0%.
For N#Cc1cccc(-c2nc(Nc3ccccc3)c3ccccc3n2)c1 the results were DT40 TDP1 CPT 0.3% and TDP1 cell noCPT -12.9%.
`COc1ccc(Cl)c(-c2cc(C(=O)Nc3ccc(F)cc3)[nH]n2)c1` gave HT1080 IDH1KD tx -19.7%, DT40 TDP1 CPT 14.6µM*, KB-V1 cytotox inactive, HT1080-NT tox -5.6%, TDP1 cell noCPT 23.1µM* and KB-3-1 cytotox inactive.
For COc1ccc(C(=O)N/N=C/c2ccccc2OC(=O)c2ccccc2)cc1 the results were HT1080 IDH1KD tx 4.11µM*, DT40 TDP1 CPT 0.581µM*, KB-V1 cytotox 13µM*, HT1080-NT tox 4.61µM*, TDP1 cell noCPT 0.517µM* and KB-3-1 cytotox 18.4µM*.
For Cc1cc(C)n2c(Nc3ccc(C(C)C)cc3)c(-c3ccsc3)nc2n1 the results were DT40 TDP1 CPT inconclusive, KB-V1 cytotox inactive, TDP1 cell noCPT inconclusive and KB-3-1 cytotox inactive.
Screening O=C(Nc1ccc(N2CCOCC2)c(S(=O)(=O)Nc2ccc(Cl)cc2)c1)c1cnccn1 returned HT1080 IDH1KD tx -19.6%, DT40 TDP1 CPT 16.4µM*, KB-V1 cytotox inconclusive, HT1080-NT tox 15.1%, TDP1 cell noCPT 18.4µM* and KB-3-1 cytotox inactive.
For CCOc1ccc(CNCc2c(C(=O)O)c(C)n(Cc3ccc(F)cc3Cl)c2C)cc1 the results were DT40 TDP1 CPT inconclusive, KB-V1 cytotox inactive, TDP1 cell noCPT 13µM* and KB-3-1 cytotox inactive.
`c1ccc(CN2CCN(Cc3c[nH]c4ccccc34)CC2)cc1` gave HT1080 IDH1KD tx -5.9%, DT40 TDP1 CPT 2.06µM*, KB-V1 cytotox inactive, HT1080-NT tox -7.6%, TDP1 cell noCPT 10.3µM* and KB-3-1 cytotox inactive.
O=[N+]([O-])c1ccc(NC(=S)N2CCc3ccccc3C2)cc1 was read as HT1080 IDH1KD tx 7.3%, DT40 TDP1 CPT -19.9%, KB-V1 cytotox 23.1µM*, HT1080-NT tox -4.5%, TDP1 cell noCPT inconclusive and KB-3-1 cytotox inactive.
Screening CCC(CC)c1nnc(NC(=O)CCc2ccccc2OC)s1 returned HT1080 IDH1KD tx 12.8%, DT40 TDP1 CPT -3.4%, KB-V1 cytotox inactive, HT1080-NT tox 16.8%, TDP1 cell noCPT -15.7% and KB-3-1 cytotox inactive.
`O=C(CN1CCOCC1)Nc1ccc([N+](=O)[O-])cc1` gave HT1080 IDH1KD tx 0.6%, DT40 TDP1 CPT -6.4%, KB-V1 cytotox inactive, HT1080-NT tox -1.7%, TDP1 cell noCPT 1.8% and KB-3-1 cytotox inactive.
`CCN1CCN(Cc2nc3c(c(=O)n(C)c(=O)n3C)n2CCc2ccccc2)CC1` gave HT1080 IDH1KD tx -1.3%, DT40 TDP1 CPT -25.1%, KB-V1 cytotox inactive, HT1080-NT tox 20.4%, TDP1 cell noCPT -8.5% and KB-3-1 cytotox inactive.
`Cc1cc(C)cc(NC(=O)COC(=O)c2cccc(S(=O)(=O)N3CCCCC3)c2)c1` gave HT1080 IDH1KD tx -2.6%, DT40 TDP1 CPT 9.3%, KB-V1 cytotox inconclusive, HT1080-NT tox 2.5%, TDP1 cell noCPT -1.0% and KB-3-1 cytotox inactive.
Screening O=C(c1ccc([N+](=O)[O-])o1)N1CCN(c2nc3ccc(F)cc3s2)CC1 returned HT1080 IDH1KD tx 3.3%, DT40 TDP1 CPT 20.6µM*, KB-V1 cytotox inactive, HT1080-NT tox 8.8%, TDP1 cell noCPT 23.1µM* and KB-3-1 cytotox inconclusive.
CCCNC(=O)C(Cc1ccc(C(F)(F)F)cc1)NC(=O)c1ccc(C#N)cc1 (stereo not given) was read as HT1080 IDH1KD tx 9.7%, DT40 TDP1 CPT -29.0%, KB-V1 cytotox inactive, HT1080-NT tox 2.7%, TDP1 cell noCPT -5.3% and KB-3-1 cytotox inactive.
`Cc1nc(SCC(=O)OCc2ccccc2)c(C#N)c(-c2ccccc2)c1C(=O)Nc1ccccc1` gave HT1080 IDH1KD tx -0.5%, DT40 TDP1 CPT inconclusive, KB-V1 cytotox inactive, HT1080-NT tox 1.7%, TDP1 cell noCPT inconclusive and KB-3-1 cytotox inactive.
